± gives the standard deviation. The full ranking holds about 5,500 sequences; the median of “pre-steady-state target cleavage rate” is about 0.1, and the highest 2% start at about 0.64. For the sample, the highest values were picked, then their nearest neighbours and some sequences at random.

The subject of this experiment is MIWI (PIWIL1) piRISC loaded with piRNA #2 (30 nt). The experiment is described as follows: pre-steady-state target cleavage rate (min^-1); MIWI and MILI are mouse PIWI proteins and EfPiwi is from a freshwater sponge; tags in brackets are library labels; higher = faster piRNA-guided slicing of the target. The conditions noted are these: guide: piRNA #2 5'p-UUAGGUAACCCAGUAGAUCCAGAGGAAUUC; auxiliary factor: 500 nM mouse GTSF1. How it is done: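 Cleave-'n-Seq: a library of target RNAs (target site embedded in constant flanks, ACAGCATTCCGCGTTAGTGATATCCG... 5' flank; DNA-blocked outside the site) at 0.1 nM was incubated with 1 nM active mouse MILI or MIWI piRISC (synthetic 5'-monophosphorylated piRNA guide) with or without 500 nM mouse GTSF1 at 33 °C for 1 min to 16 h. Uncleaved targets were sequenced and normalised to non-target controls, and the pooled three trials were fitted to a burst-and-steady-state model to give the pre-steady-state cleavage rate (min^-1; k3 is constrained to at most 1e-4). Sequence is the target site only; target names encode pairing extent (gX:gY) and contiguous / 1-mismatch / 2-mismatch / bulge geometry. Fits with R² ≤ 0 are excluded.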
In the case of CUUAUCCUCUGGUUCUACUGGGUUACCUAA, the “pre-steady-state target cleavage rate” value turned out to be 0.607 ± 0.047.

GAAAUCCUCAGGAUCUACUGGGUUACCUAA: the “pre-steady-state target cleavage rate” value is 0.446 ± 0.051. To CUUAACCUCUCGUUCUACUGGGUUACCUAA belongs 0.401 ± 0.044; to CUAUUCCUGACGAUCUACUGGGUUACCUAA, 0.133 ± 0.023; to CUUAUCCUCUGGAUCUACAGGGUUUCCUAA, 0.119 ± 0.02. To CUAAUCCUCUGGAUCAACUGGGUUACCUAA belongs 0.381 ± 0.043; to CAAUUCCUCUAGAUCUACUGGGUUACCUAA, 0.807 ± 0.047. To CAAUUCCUGUGGAUCUACAGGGUUACCUAA belongs 0.268 ± 0.036. For the sequence CUUAAGGUCUGGAUCUACUGCGUUACCAAA, the “pre-steady-state target cleavage rate” value turned out to be 0.109 ± 0.029. On to CUUAAGGAGUGGAUCUACACCGUUACCUAA, for which the “pre-steady-state target cleavage rate” value is 0.0034 ± 0.0022. To GAAUUCCUCUGGAUCUACUGAGGUUACCUAA belongs 0.00556 ± 0.0037; to CAAUUCCUCUGGGUCUACUGGGUUACCUAA, 0.562 ± 0.037. To CUUAAGGAGAGCGAUCUACUGGGUUACCUAA belongs 0.00514 ± 0.003. To GAAAUCCUCUCGAUCUACUGGGUUACCUAA belongs 0.586 ± 0.054; to CUUAUCCUCUGGAUCUACUGGGUUACAUAA, 0.742 ± 0.048. Regarding GAAUUCCUCGGAUCUACUGGGUUACCUAA, the “pre-steady-state target cleavage rate” value is 0.432 ± 0.08. To CUUUUCCUCUGGAUCUACUGAGUUACCUAA belongs 0.727 ± 0.048; to CAAUUCCUCUCGAUCUUCUGGGUUACCUAA, 0.737 ± 0.059; to CUUUUCCUCUCGAUCUACUGGCUUACCUAA, 0.201 ± 0.016. To CUAUUCCUCUGGUUCUACUGGGUUACCUUA belongs 0.371 ± 0.057; to CAAUUCCUCUGGAUUACUGGGUUACCUAA, 0.692 ± 0.054. To CUUAUCCUCUCGAUCUACUGGGUUACCUUA belongs 0.436 ± 0.032.

As for CUAUUCCUCUGGAUCUACUGGGUUACGUUA, the “pre-steady-state target cleavage rate” value worked out at 0.401 ± 0.055. To GAAUUCCUCACCAUCUACUGGGUUACCUAA belongs 0.455 ± 0.051. To CUAUUCCUCUGGAUCUACUCCGUUACCUAA belongs 0.0198 ± 0.0061; to CUAUUCCUCUGGAUACUACUGGGUUACCUAA, 0.422 ± 0.056. To GAAUUCCUCUGGAACUACUGGGUUACGUAA belongs 0.657 ± 0.04; to CAAAUCCUCUCGAUCUACUGGGUUACCUAA, 0.641 ± 0.05; to CAAUUCCUCUGGAUCUACUGGUUACCUAA, 0.19 ± 0.046.

Regarding CUAUUCCUCUGGUUCUACUGGGUUUCCUAA, the “pre-steady-state target cleavage rate” value is 1.05 ± 0.44. CUUAACCUCUGGAUCUACUGGGUAUGCUAA: the “pre-steady-state target cleavage rate” value is 0.0233 ± 0.0061. To CUAUUCCUCUGGAUCUACUGGGUUAGCCUAA belongs 0.51 ± 0.063; to CUUAUGCUCUGGAUCUACUGGGUUACCUAA, 0.124 ± 0.02. To CUAUUCCACUGGAUCUACUGCGUUACCUAA belongs 0.542 ± 0.056; to CUUUUCCUCUGAUCUACUGGGUUACCUAA, 0.304 ± 0.036; to CUUUUCCUCUCGAUCUUCUGGGUUACCUAA, 0.63 ± 0.051. Regarding CUUAAGGUCUGGAACUACUGGCUUACCUAA, the “pre-steady-state target cleavage rate” value is 0.027 ± 0.022.

For the sequence CUUAAGCUCUGGAUCUACUGGCUUACCUAA, the “pre-steady-state target cleavage rate” value is 0.0576 ± 0.012. GAUUUCCUCUGGUUCUACUGGGUUACCUAA: the “pre-steady-state target cleavage rate” value worked out at 0.524 ± 0.046. Take CAAUUCCACUGGAACUACUGGGUUACCUAA: the “pre-steady-state target cleavage rate” value came out at 0.408 ± 0.042.

Regarding CAAUUCCUCUCGAUCUACUGGGUUACCUUA, the “pre-steady-state target cleavage rate” value is 0.69 ± 0.056. Consider GUAUUCCUCUGGUUCUACUGGGUUACCUAA, for which the “pre-steady-state target cleavage rate” value stood at 0.0955 ± 0.034. CAAUUCCUCUCCAUCUACUGGGUUACCUAA: the “pre-steady-state target cleavage rate” value came to 0.829 ± 0.057. To CUUAUCCUCGUGGAUCUACUGGGUUACCUAA belongs 0.161 ± 0.032; to CUUUUCCUCUUGAUCUACUGGGUUACCUAA, 0.705 ± 0.039. To GAAUACCUCUGGUUCUACUGGGUUACCUAA belongs 0.59 ± 0.052; to CUUAAGGUGACGAUCUACUGGGUUACCUAA, 0.0052 ± 0.0036.

In the case of CUAUACCUCUGGUUCUACUGGGUUACCUAA, the “pre-steady-state target cleavage rate” value turned out to be 0.696 ± 0.053. To CUAUUCCUCUGGAUCUACUGCGUUACGUAA belongs 0.539 ± 0.08; to CUUAUCCUCUGGAUGCUACUGGGUUACCUAA, 0.277 ± 0.034.

As for CUAAUCCUCUGGUUCUACUGGGUUACCUAA, the “pre-steady-state target cleavage rate” value turned out to be 0.755 ± 0.048. As for CUAUACCUCUGGAUCUACUGGGUUACGUAA, the “pre-steady-state target cleavage rate” value came to 0.674 ± 0.032. With CUUAAGGGCUGGAUCUACUGGGUUACCUAA, the “pre-steady-state target cleavage rate” value was found to be 0.159 ± 0.037. Take CAAUUCCUCUGGAUCUACAGGGUUAGCUAA: the “pre-steady-state target cleavage rate” value turned out to be 0.157 ± 0.054.

For CUAUUCCUCUGGGAUCUACUGGGUUACCUAA, the “pre-steady-state target cleavage rate” value was 0.514 ± 0.042.

On to CAAUUCCUCAGCAUCUACUGGGUUACCUAA, for which the “pre-steady-state target cleavage rate” value was 0.437 ± 0.044.

For the sequence GAUUUCCUCUGGAUCUACUGGGUUACCUAA, the “pre-steady-state target cleavage rate” value is 0.183 ± 0.042. To CUUAAGGUCUGGAUCAACUGGGUUACGUAA belongs 0.293 ± 0.039; to CUUUUCCUCUGGAUCUACUGCCUUACCUAA, 0.0739 ± 0.012. As to CUAUUCCUCUCGUUCUACUGGGUUACCUAA, the “pre-steady-state target cleavage rate” value amounted to 0.75 ± 0.077. To GAAUUCCUCUCGAUCUACUGGGUUACCUUA belongs 0.629 ± 0.069. To CUUUUCCUCUGGACCUACUGGGUUACCUAA belongs 0.157 ± 0.02; to CUAUUCCUCUGGAUCAACUGGGUUACCUAA, 0.44 ± 0.051. To GAAUUCCUCUCGAUCUACUCGGUUACCUAA belongs 0.123 ± 0.018; to CUUAAGGUCUGGAACUAGUGGGUUACCUAA, 0.0577 ± 0.017. For GAAAUCCUCUGGUUCUACUGGGUUACCUAA, the “pre-steady-state target cleavage rate” value amounted to 0.624 ± 0.05. To CAAUUCCUCUCGAUCUACUCGGUUACCUAA belongs 0.22 ± 0.022; to CUUAAGGACUGGAUUCUACUGGGUUACCUAA, 0.0274 ± 0.024. Regarding CUUAAGGACUGGAUCUACUGGGUUACCAUAA, the “pre-steady-state target cleavage rate” value came to 0.051 ± 0.039. To CAAUUCCUCUGGAUCUACUGGGUUACGUAA belongs 0.598 ± 0.065; to CUUAAGGAGACCUUCCUACUGGGUUACCUAA, 0.00294 ± 0.0029; to GAAUUCCUCUGGUUCUACUGGGUUACGUAA, 0.618 ± 0.035. To CUUAAGGUCUGGAUCUCCUGGGUUACCUAA belongs 0.0565 ± 0.013; to CUUAAGGACAGGAUCUACUGCGUUACCUAA, 0.0331 ± 0.017.

These data come from the supplement of paper PMC10338343.
